ERG Ets-DNA blk: blocks human ERG Ets domain binding to DNA; Potency, µM (titrated, usually from 76.9 µM), for the others: at the top dose FP activity, negative = inhibition, actives largely listed as inhibitors; fluorescence polarization, His-ERG Ets domain / labelled DNA; actives 0.028% (n = 370,000); active = well fitted inhibition curve with a large enough effect in the polarisation, with a control signal flat; inconclusive = small, poorly fitted or top-dose-only effect, or effect the other way, or a change in a side signal; inactive = no such curve, though single readings can be large or run the other way; the % refers to the polarisation;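 note: polarization taken with two DNA probes labelled with fluorescein and Texas red; % of control where 0% means no effect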
Target sequence (P11308 whole entry, looked up, the tested form may be a part): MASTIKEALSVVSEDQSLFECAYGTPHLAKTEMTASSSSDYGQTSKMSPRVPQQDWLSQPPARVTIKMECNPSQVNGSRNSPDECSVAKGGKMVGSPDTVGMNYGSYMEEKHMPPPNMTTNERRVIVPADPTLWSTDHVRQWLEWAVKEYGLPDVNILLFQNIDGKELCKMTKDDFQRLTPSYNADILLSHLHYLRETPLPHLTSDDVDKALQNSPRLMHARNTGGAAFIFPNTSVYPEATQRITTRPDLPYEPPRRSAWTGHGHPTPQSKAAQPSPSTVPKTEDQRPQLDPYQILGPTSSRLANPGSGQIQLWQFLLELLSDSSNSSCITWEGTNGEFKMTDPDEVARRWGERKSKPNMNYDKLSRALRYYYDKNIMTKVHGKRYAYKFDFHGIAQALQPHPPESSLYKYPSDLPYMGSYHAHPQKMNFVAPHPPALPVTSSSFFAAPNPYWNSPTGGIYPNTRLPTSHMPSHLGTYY
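His-tagged ERG Ets domain (1 uM in the protein solution; 300mM KCl, 50mM Tris-HCl, 1mM EDTA, 1mM DTT, pH 7.5) received compound, then a probe mix of 5 nM fluorescein-DNA and 100nM Texas-615-DNA. Fluorescence polarization was read for both dyes.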
aSyn rescue: rescues yeast growth from alpha-synuclein toxicity | Yeast expressing alpha-synuclein, growth rescue, BacTiter-Glo, 24 h | Potency, µM (top dose mostly 46.1 µM), for the others: at the top dose growth rescue (activation), hits mostly activators | actives 0.14% (n = 370,000); note: % of control where 0% means no effect; nearly all actives have a fitted effect of over 65% in size
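Galactose-induced alpha-syn yeast (OD600=0.02, raffinose-pregrown) + pinned cpd, 24 hr, 30 deg C; growth by BacTiter-Glo luminescence. Growth restoration scores as activation.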
Mito fusion act: blocks mitochondrial division or promotes mitochondrial fusion | actives 0.23% (n = 320,000) | S. cerevisiae fusion-defective mutant growth rescue, CellTiterGlo 48 h | Potency, µM (titrated, usually from 46.1 µM), inactives show at the highest dose growth rescue (activation), usual class: activators; note: % of control where 0% means no effect; nearly all actives have a fitted effect of over 45% in size
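Yeast fusion mutant, YPEG (non-fermentable carbon), compound, 48 h at 37C non-permissive; CellTiterGlo added, 10 min RT, luminescence read. Rescued growth = division inhibition.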
FUS suppressor: FUS proteinopathy suppression in yeast; actives 0.24% (n = 390,000); Potency, µM (titrated, usually from 76.6 µM), actives largely listed as activators; S. cerevisiae FUS-expressing, growth rescue, OD600, 24 h;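 note: plate controls were DMSO vehicle for no effect and reference control for full effect; nearly all actives have a fitted effect of over 55% in size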
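Compound concentration series was pinned onto galactose-induced FUS-expressing yeast seeded at OD 0.005. Plates sat 24hr at 30C; absorbance at 600 nm gave growth. DMSO served as background control.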
Abeta rescue: restores growth of yeast expressing A-beta42 peptide. actives 0.063% (n = 410,000). Potency, µM (titrated, usually from 46.1 µM), most hits filed as activators. AID 1347071. yeast expressing A-beta42, growth rescue, OD600, 48 h; response scale: 0% DMSO, 100% iron-clioquinol control; note: nearly all actives have a fitted effect of over 55% in size
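Yeast A-beta toxicity model in growth medium with pinned compounds, 48 h at 30 C; growth read as absorbance at 600 nm. Normalized to FeCl3/clioquinol equimolar mix (positive) and DMSO (negative).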
TDP-43 yeast inh: TDP-43 toxicity inhibition in yeast; AID 652104; TDP-43 expressing yeast growth rescue, BacTiter-Glo, 24 h; actives 1.8% (n = 410,000); Potency, µM (doses to about 46.1 µM), for the others: at the highest dose growth rescue (activation), usual class: activators; note: % of control where 0% means no effect; nearly all actives have a fitted effect of over 50% in size
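Luminescence from BacTiter-Glo reports growth of TDP-43-expressing yeast after 24 hr at 30 deg C with compound. Cells were raffinose-pregrown to mid-log, then seeded in galactose medium at OD600=0.02.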
* = called active by the depositor; ! = not active in a repeat; [ ] = dose if it differs, or a comment. An excerpt weighted towards active compounds, which were near 2.2% of everything screened. Unless noted, calls come from the whole dose curve; as a rule, active = well fitted curve in the direction sought with a large enough effect; inconclusive = small, poorly fitted or top-dose-only effect, or another doubt; inactive = no such curve, though single readings can be large; an effect the other way counts as inactive or inconclusive. Potency is the fitted concentration of half-maximal effect.

Cc1ccc(C)c(-c2ccc(=O)n(Cc3cccc(Br)c3)n2)c1 was read as ERG Ets-DNA blk 0.9%, aSyn rescue 13.6%, Mito fusion act 8.6%, FUS suppressor inactive, Abeta rescue inactive and TDP-43 yeast inh 24.1%.
Cc1ccc(-c2c(C(=O)NCCc3ccc(Cl)cc3)oc(=O)c3ccccc23)cc1 was read as ERG Ets-DNA blk 0.5%, FUS suppressor 15.8µM*, Abeta rescue inactive and TDP-43 yeast inh -8.8%.
For C/C(=N\NC(N)=S)C1C2C3CC4C5CC(C42)C1C53 (configuration not stated) the results were ERG Ets-DNA blk 22.0%, aSyn rescue 1.1%, Mito fusion act 3.1%, FUS suppressor inactive, Abeta rescue inconclusive and TDP-43 yeast inh 14.1µM*.
CCOC(=O)Cc1nc(N2CCN(CCO)CC2)c2c(C)c(C(=O)OCC)sc2n1 was read as FUS suppressor inactive.
Screening CCN(CCN(C)Cl)/[N+]([O-])=N/Oc1ccc([N+](=O)[O-])cc1[N+](=O)[O-] returned aSyn rescue -24.6%.
`Cc1ccc(CNC(=O)CSc2ncc3c(n2)-c2cc(Cl)ccc2N(C)S3(=O)=O)cc1` gave ERG Ets-DNA blk -4.1%, FUS suppressor inactive, Abeta rescue inactive and TDP-43 yeast inh 5.3%.
`COc1ccccc1CNc1nc2cc(-c3ccc(OC)c(OC)c3)sc2c(=O)n1C` gave aSyn rescue 12.9%, FUS suppressor inconclusive, Abeta rescue inactive and TDP-43 yeast inh inconclusive.
`COc1ccc2nc(N3C(=O)CC(C(C)c4ccccc4)C3=O)sc2c1` (configuration not stated) gave ERG Ets-DNA blk -10.4%, aSyn rescue 1.4%, Mito fusion act -9.2%, Abeta rescue inactive and TDP-43 yeast inh 11.2µM*.
For O=S1(=O)c2ccccc2N(Cc2ccccc2Cl)c2ccccc21 the results were ERG Ets-DNA blk 0.1%, FUS suppressor inactive, Abeta rescue inactive and TDP-43 yeast inh 6.31µM*.
For Clc1ccc(Cl)c2sc(N3CCCC3)nc12 the results were ERG Ets-DNA blk 2.6%, aSyn rescue 19.3%, Mito fusion act 2.5%, FUS suppressor inactive, Abeta rescue inactive and TDP-43 yeast inh 7.08µM*.
For O=C(Nc1cc(C(=O)N2CCN(c3ccccc3)CC2)ccc1Cl)c1cccs1 the results were ERG Ets-DNA blk -3.4%[15.4 µM], aSyn rescue -7.1%, Abeta rescue inactive and TDP-43 yeast inh 12.6µM*.
`CCOC(=O)c1cc(-c2ccc(/C=C3/C(=O)NC(=O)C(C#N)=C3C)o2)ccc1Cl` gave ERG Ets-DNA blk -10.2%, aSyn rescue -86.8%, Mito fusion act -6.7%, FUS suppressor inconclusive, Abeta rescue inactive and TDP-43 yeast inh -6.5%.
CC(C)(C)c1ccc(C(=O)NCCc2csc(-c3ccc(Cl)cc3)n2)cc1 was read as ERG Ets-DNA blk -5.5%, FUS suppressor inactive, Abeta rescue inactive and TDP-43 yeast inh 16.9%.
Screening CCOC(=O)N1CCN(C(=O)c2ccc3nc(-c4ccccc4)c(-c4ccccc4)nc3c2)CC1 returned ERG Ets-DNA blk -1.3%, aSyn rescue 3.7%, Mito fusion act inconclusive, FUS suppressor inconclusive, Abeta rescue inactive and TDP-43 yeast inh 17.8µM*.
For CCc1nc2ccc(C(=O)N3CCN(c4ccccc4F)CC3)cc2nc1CC the results were ERG Ets-DNA blk -0.2%, aSyn rescue 0.8%, Mito fusion act -0.7%, FUS suppressor inconclusive, Abeta rescue inactive and TDP-43 yeast inh 20µM*!.
O=S(=O)(Nc1ccc2cn[nH]c2c1)c1ccc(Cl)cc1 was read as ERG Ets-DNA blk -8.4%, aSyn rescue -2.2%, Mito fusion act 26.1%, FUS suppressor inactive, Abeta rescue inactive and TDP-43 yeast inh -1.0%.
`Cc1ccc(SC2=C(C(=O)O)CCCC2)cc1` gave ERG Ets-DNA blk 1.7%, aSyn rescue 23.6%, Mito fusion act 29.3%, FUS suppressor inactive, Abeta rescue inactive and TDP-43 yeast inh 10µM*.
CC(C)CNC(=O)C1=CC(c2ccc3c(c2)OCO3)=NS(=O)(=O)N1C was read as ERG Ets-DNA blk 1.8%, FUS suppressor inactive, Abeta rescue inactive and TDP-43 yeast inh 3.4%.
`COc1ccc(Nc2nc3cc(-c4sccc4C)sc3c(=O)n2C)cc1OC` gave aSyn rescue 9.5%, FUS suppressor inconclusive, Abeta rescue inactive and TDP-43 yeast inh 35.5µM*.
For Clc1cccc2sc(N3CCN(c4ccccc4)CC3)nc12 the results were ERG Ets-DNA blk -6.1%, aSyn rescue 0.0%, Mito fusion act inconclusive, FUS suppressor inactive, Abeta rescue inactive and TDP-43 yeast inh 3.55µM*.
COc1ccc(-c2cccc(NS(=O)(=O)c3cccs3)c2)nn1 was read as ERG Ets-DNA blk 2.3%, FUS suppressor inactive, Abeta rescue inactive and TDP-43 yeast inh 22.2%.
Screening COc1ccc2[nH]c3c(c2c1)CCN1C(=O)C(CC(=O)NCC24CC5CC(CC(C5)C2)C4)C[C@H](C(=O)N2CCOCC2)[C@@]31C (some centres not stated) returned ERG Ets-DNA blk 5.5%, aSyn rescue -0.4%, FUS suppressor inactive, Abeta rescue inactive and TDP-43 yeast inh 17.7%.
For COc1ccc(-c2nc(CCNC(=O)c3c(F)cccc3Cl)cs2)cc1 the results were ERG Ets-DNA blk -2.0%, FUS suppressor inactive, Abeta rescue inactive and TDP-43 yeast inh 17.8µM*.
CC(C)C[C@H](NC(=O)c1nc[nH]c1C(=O)NC1CCN(C(=O)OC(C)(C)C)CC1)C(=O)OC(C)(C)C was read as ERG Ets-DNA blk -14.8%, aSyn rescue -2.5%, Mito fusion act 7.0%, FUS suppressor 14.1µM*, Abeta rescue inactive and TDP-43 yeast inh 1.6%.
`CCOC(=O)c1cccc(N/C=C/C(=O)c2ccc(OC)c(OC)c2)c1` gave ERG Ets-DNA blk -0.1%, aSyn rescue 14.1µM*, Mito fusion act -2.0%, FUS suppressor inactive, Abeta rescue inactive and TDP-43 yeast inh inconclusive.
CCc1ccc(-c2nc(SCC(=O)NCCOC)c(-c3ccc(C)cc3)[nH]2)cc1 was read as ERG Ets-DNA blk 5.2%, FUS suppressor inactive, Abeta rescue inactive and TDP-43 yeast inh 14.5%.
Screening Cc1cc(C)n(-c2nc3ccccc3c(=O)n2OCc2ccc(Cl)cc2)n1 returned ERG Ets-DNA blk 6.3%, aSyn rescue -3.5%, Mito fusion act 2.8%, FUS suppressor inactive, Abeta rescue inactive and TDP-43 yeast inh 11.2µM*.

Screening data as filed in PubChem.
